Results filed as inconclusive are left out. Calls of active or inactive are those of the source. Calls come from the whole dose curve; as a rule, active = well fitted curve in the direction sought with a large enough effect; inconclusive = small, poorly fitted or top-dose-only effect, or effect the other way, or another doubt; inactive = no such curve, though single readings can be large or run the other way.
molecular target: Alpha-galactosidase A (Homo sapiens) (UniProt P06280); experiment: Confirmation of Inhibitors of Human alpha-Galactosidase Using Spleen Homogenate; conditions: alpha-galactosidase enzyme activity; series mostly up to 56.2 µM
Summary of the method: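 AC50 values come from Hill-equation fits of normalised 4-methylumbelliferone fluorescence (365/440 nm, read after NaOH/glycine stop). Enzyme source: spleen homogenate; substrate 1 mM final; pH 5.0 citrate buffer; 40 min at 37C; compound titration 0.5 nM–58 uM.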

Chain of Alpha-galactosidase A (Homo sapiens) (P06280 32-429 limits assumed): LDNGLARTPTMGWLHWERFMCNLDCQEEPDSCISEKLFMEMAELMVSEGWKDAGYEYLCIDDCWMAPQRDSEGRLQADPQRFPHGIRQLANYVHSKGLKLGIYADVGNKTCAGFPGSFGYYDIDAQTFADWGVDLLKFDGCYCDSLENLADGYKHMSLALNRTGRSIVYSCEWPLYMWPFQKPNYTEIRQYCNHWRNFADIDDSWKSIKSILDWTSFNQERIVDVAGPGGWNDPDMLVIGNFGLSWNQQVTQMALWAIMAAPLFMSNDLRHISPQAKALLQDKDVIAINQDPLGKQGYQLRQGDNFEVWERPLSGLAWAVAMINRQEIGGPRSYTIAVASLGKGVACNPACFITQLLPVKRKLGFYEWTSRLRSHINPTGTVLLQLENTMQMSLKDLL

outcome, inactive:
O=c1oc2ccc(Cl)cc2cc1-c1nc2c(s1)CCc1ccccc1-2
Cc1ccc(S(=O)(=O)N2CCN(CC(=O)N/N=C\c3ccccn3)CC2)cc1
Cc1ccc(-c2cc(C(=O)N3CCN(S(=O)(=O)c4ccc(Br)s4)CC3)[nH]n2)c(C)c1
COc1cc(CNc2ccc(N3CCCC3)cc2)ccc1OCc1ccccc1F
O=S(=O)(c1ccccc1)N1CCN(Cc2ccccc2)CC1
COc1ccc(OC)c(/C=C/C(=O)N(C)CC(=O)Nc2ccc(C)cc2)c1
CC(N=C(NC#N)Nc1ccncc1)C(C)(C)C (stereo unspecified)
CCc1sc(-c2cc3cccc(OC)c3oc2=O)nc1-c1ccccc1
CCCN1CNc2c(c(=O)[nH]c(=S)n2CCc2ccc(OC)c(OC)c2)C1
CCS(=O)(=O)N1Cc2ccccc2CC1C(=O)Nc1ccc(NC(C)=O)cc1 (stereo unspecified)
CC(C)Cn1c(SCC(=O)N2CCCCC2)nc2ccccc2c1=O
COc1cc2cc(CN(Cc3nnnn3Cc3ccccc3)CC3CCCO3)c(=O)[nH]c2cc1OC (stereo unspecified)
N#Cc1cccc(S(=O)(=O)N2CCOCC2)c1
CN(CCO)S(=O)(=O)c1ccc2c(c1)C(=NN)c1cc(S(=O)(=O)N(C)CCO)ccc1-2
CC(C)(C)OC(=O)NCCCC[C@H](NC(=O)c1[nH]cnc1C(=O)Nc1ccc(CNC(=O)OC(C)(C)C)cc1)C(=O)OC(C)(C)C
COC(=O)c1ccc(C(=O)OC)c(NC(=S)N2CCOCC2)c1
COc1cc(NC(=O)CN2CCN(c3ccccc3F)CC2)c(C)cc1[N+](=O)[O-]
Cc1cc(NC(=O)C(C)(C)C)cc(-c2nc3ncccc3o2)c1O
N#Cc1ccccc1S(=O)(=O)N1CCOCC1
COc1ccc(/C=c2\s/c(=C/C(=O)c3ccc(C)cc3)[nH]c2=O)cc1OC
O=C(c1cc2c(ccc3ccccc32)oc1=O)N1CCN(CCO)CC1
O=C1c2cc(O)c(O)cc2S(=O)(=O)C1c1ccccc1 (stereo unspecified)
CN1CC=C2C(C#N)=C(N)C(C#N)(C#N)[C@H](c3cccc(Cl)c3)C2C1 (stereo partly specified)
O=S(=O)(c1ccc(Cl)cc1)N1CCOCC1
O=c1oc2ccccc2cc1-c1nc2c(s1)CCc1ccccc1-2
COc1ccc(/C=C/c2nnc(NC(C)=O)s2)cc1
COc1ccc2cc(C#N)c(=O)oc2c1
COc1ccc(C2C3=C(CCCC3=O)N(CC(=O)O)C3=C2C(=O)CCC3)cc1Cl
CCOC(=O)C(CC)(CCC(=O)O)c1csc(Nc2ccc(C)cc2)n1 (stereo unspecified)
O=C(Cn1c(=O)[nH]n(-c2ccccc2)c1=O)N1CCCc2ccccc21
CC(=O)Oc1ccc2cc(-c3nc(-c4ccccc4)c(C)s3)c(=O)oc2c1
COc1cccc2cc(-c3nc4c(s3)CCc3ccccc3-4)c(=O)oc12
O=S(=O)(c1ccccc1F)N1CCOCC1
COc1ccc(-c2nnc(NC(=O)CSc3ccc(Cl)cc3)s2)cc1
C=CCSc1nc(-c2ccc3c(c2)OCO3)cc(C(F)(F)F)c1C#N
COc1ccccc1CNc1ccc(N2CCOCC2)c(C(=O)O)c1
